Measured values: the supplement of paper PMC10849652
The full data set covers some 7,900 targets. This sample favours those with a hit. About 0.6% of all pairs of compound and target were hits.

Legend:
Assay in all cases: log2 fold change, soluble protein after heating vs DMSO (PISA); higher = thermal stabilisation; K562 cells, 10 uM, 30 min; active = over 0.2 and 3.5 SD of the protein, either way, in both replicates (recomputed)
[1] = compound: COC1=CC=C(C=C1)CN2C=CC3=C2C=C(C=C3)C(=O)NO
Outline: (§1)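 K562 cells at 2×10^6 cells/mL were exposed to 10 μM compound for 30 min, then aliquots were heated for 3 min across 48°C-58°C, pooled, and extracted in PBS containing 0.5% NP-40 at 4°C. The supernatant after 21,000xg for 90 min was taken as soluble protein and measured by TMTpro 16plex LC-MS/MS with channel sums equalised. Thermal stability is reported relative to control samples, with values from duplicates. Fold changes are given on a log2 scale.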

filanesib = compound: CON(C)C(=O)N1N=C(c2cc(F)ccc2F)S[C@@]1(CCCN)c1ccccc1 [filanesib]
Outline: as §1

zotarolimus = compound: CO[C@H]1C[C@@H]2CC[C@@H](C)[C@@](O)(O2)C(=O)C(=O)N2CCCC[C@H]2C(=O)O[C@H]([C@H](C)C[C@@H]2CC[C@H](n3cnnn3)[C@H](OC)C2)CC(=O)[C@H](C)/C=C(\C)[C@@H](O)[C@@H](OC)C(=O)[C@H](C)C[C@H](C)/C=C/C=C/C=C/1C [zotarolimus]
Outline: as §1

idasanutlin = compound: COc1cc(C(=O)O)ccc1NC(=O)[C@@H]1N[C@@H](CC(C)(C)C)[C@](C#N)(c2ccc(Cl)cc2F)[C@H]1c1cccc(Cl)c1F [idasanutlin]
Outline: as §1

alisertib = compound: COc1cc(Nc2ncc3c(n2)-c2ccc(Cl)cc2C(c2c(F)cccc2OC)=NC3)ccc1C(=O)O [alisertib]
Outline: as §1

[2] = compound: COc1cc2nc(-c3cc(F)ccc3O)nc(N[C@@H]3CNC[C@H]3C(C)(C)O)c2cc1OC
Outline: as §1

gefitinib = compound: COc1cc2ncnc(Nc3ccc(F)c(Cl)c3)c2cc1OCCCN1CCOCC1 [gefitinib]
Outline: as §1

[3] = compound: COc1cccc2cc(-c3nc([C@H]4CC[C@H](C(=O)O)CC4)n4ncnc(N)c34)[nH]c12
Outline: as §1

lapatinib = compound: CS(=O)(=O)CCNCc1ccc(-c2ccc3ncnc(Nc4ccc(OCc5cccc(F)c5)c(Cl)c4)c3c2)o1 [lapatinib]
Outline: as §1

[4] = compound: CS(=O)(=O)c1ccc(-c2cnc(N)c(C(=O)Nc3ccccc3)n2)cc1
Outline: as §1

crizotinib = compound: C[C@@H](Oc1cc(-c2cnn(C3CCNCC3)c2)cnc1N)c1c(Cl)ccc(F)c1Cl [crizotinib]
Outline: as §1

[5] = compound: C[C@@H]1COCCN1C2=NC(=NC(=C2)C3(CC3)S(=O)(=O)C)C4=C5C=CNC5=CC=C4
Outline: as §1

[6] = compound: C[C@H](C1=CC=C(C=C1)C(=O)NC2=C3C=CNC3=NC=C2)N
Outline: as §1

duvelisib = compound: C[C@H](Nc1ncnc2nc[nH]c12)c1cc2cccc(Cl)c2c(=O)n1-c1ccccc1 [duvelisib]
Outline: as §1

tozasertib = compound: Cc1cc(Nc2cc(N3CCN(C)CC3)nc(Sc3ccc(NC(=O)C4CC4)cc3)n2)n[nH]1 [tozasertib]
Outline: as §1

[7] = compound: Cc1cc(SCc2sc(-c3ccc(C(F)(F)F)cc3)nc2C)ccc1OCC(=O)O
Outline: as §1

doramapimod = compound: Cc1ccc(-n2nc(C(C)(C)C)cc2NC(=O)Nc2ccc(OCCN3CCOCC3)c3ccccc23)cc1 [doramapimod]
Outline: as §1

pictilisib = compound: CS(=O)(=O)N1CCN(Cc2cc3nc(-c4cccc5[nH]ncc45)nc(N4CCOCC4)c3s2)CC1 [pictilisib]
Outline: as §1

gandotinib = compound: Cc1cc(Nc2cc(CN3CCOCC3)c3nc(C)c(Cc4ccc(Cl)cc4F)n3n2)n[nH]1 [gandotinib]
Outline: as §1

ispinesib = compound: Cc1ccc(C(=O)N(CCCN)[C@@H](c2nc3cc(Cl)ccc3c(=O)n2Cc2ccccc2)C(C)C)cc1 [ispinesib]
Outline: as §1

Measured: log2 fold change

POLR2M (UniProt Q6EEV4)
UniProt Q6EEV4, sequence (Q6EEV4 whole entry, looked up): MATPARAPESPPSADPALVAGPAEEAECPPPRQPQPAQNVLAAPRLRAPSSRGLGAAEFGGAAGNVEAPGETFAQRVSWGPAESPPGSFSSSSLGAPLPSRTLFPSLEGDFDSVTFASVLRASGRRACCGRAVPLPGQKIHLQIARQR
inactive: [1] -0.046 | filanesib 0.076 | zotarolimus 0.034 | idasanutlin 0.046 | alisertib -0.144 | [2] -0.063 | gefitinib 0.076 | [3] -0.033 | lapatinib -0.084 | [4] -0.03 | crizotinib -0.021 | [5] 0.16 | [6] -0.078 | duvelisib -0.024 | tozasertib -0.039 | [7] -0.061 | doramapimod -0.04

PDSS2 (UniProt Q86YH6)
UniProt Q86YH6, sequence (Q86YH6 whole entry, looked up): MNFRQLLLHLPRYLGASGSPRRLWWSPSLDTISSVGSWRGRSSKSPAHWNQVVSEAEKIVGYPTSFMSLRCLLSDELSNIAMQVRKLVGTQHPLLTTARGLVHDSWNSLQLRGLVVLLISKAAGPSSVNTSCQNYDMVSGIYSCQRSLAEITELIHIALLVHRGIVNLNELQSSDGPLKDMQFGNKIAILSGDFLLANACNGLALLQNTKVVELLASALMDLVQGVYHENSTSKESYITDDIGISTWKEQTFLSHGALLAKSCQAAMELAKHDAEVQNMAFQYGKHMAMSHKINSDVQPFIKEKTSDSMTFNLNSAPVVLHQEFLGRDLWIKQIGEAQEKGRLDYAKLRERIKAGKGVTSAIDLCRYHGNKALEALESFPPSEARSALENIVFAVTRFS
inactive: [1] 0.23 | filanesib 0.025 | zotarolimus 0.184 | idasanutlin 0.157 | [2] -0.286 | gefitinib 0.15 | lapatinib 0.162 | pictilisib -0.038 | [4] -0.034 | crizotinib 0.078 | [5] 0.075 | [6] -0.058 | duvelisib -0.083 | gandotinib 0.098 | tozasertib -0.118 | [7] 0.149 | doramapimod 0.049 | ispinesib -0.031

PCID2 (UniProt Q5JVF3)
UniProt Q5JVF3, sequence (Q5JVF3 whole entry, looked up): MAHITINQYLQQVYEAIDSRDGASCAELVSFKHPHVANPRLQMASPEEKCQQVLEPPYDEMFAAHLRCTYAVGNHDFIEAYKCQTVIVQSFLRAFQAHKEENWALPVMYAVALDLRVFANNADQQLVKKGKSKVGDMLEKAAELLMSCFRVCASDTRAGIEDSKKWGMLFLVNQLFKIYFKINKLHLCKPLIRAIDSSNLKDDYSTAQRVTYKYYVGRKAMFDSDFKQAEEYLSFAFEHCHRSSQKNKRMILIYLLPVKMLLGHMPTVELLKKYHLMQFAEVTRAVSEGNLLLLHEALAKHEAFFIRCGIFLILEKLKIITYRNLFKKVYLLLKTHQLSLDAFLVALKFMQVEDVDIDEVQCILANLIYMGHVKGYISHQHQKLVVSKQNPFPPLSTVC
inactive: [1] -0.136 | filanesib -0.025 | zotarolimus -0.07 | alisertib 0.087 | [2] 0.009 | gefitinib 0.039 | [3] -0.023 | lapatinib 0.175 | pictilisib 0.013 | [4] 0.157 | crizotinib -0.171 | [5] -0.138 | [6] 0.246 | duvelisib -0.02 | gandotinib -0.149 | tozasertib -0.028 | [7] 0.058 | doramapimod -0.005 | ispinesib -0.096

PIGG (UniProt Q5H8A4)
UniProt Q5H8A4, sequence (Q5H8A4 whole entry, looked up): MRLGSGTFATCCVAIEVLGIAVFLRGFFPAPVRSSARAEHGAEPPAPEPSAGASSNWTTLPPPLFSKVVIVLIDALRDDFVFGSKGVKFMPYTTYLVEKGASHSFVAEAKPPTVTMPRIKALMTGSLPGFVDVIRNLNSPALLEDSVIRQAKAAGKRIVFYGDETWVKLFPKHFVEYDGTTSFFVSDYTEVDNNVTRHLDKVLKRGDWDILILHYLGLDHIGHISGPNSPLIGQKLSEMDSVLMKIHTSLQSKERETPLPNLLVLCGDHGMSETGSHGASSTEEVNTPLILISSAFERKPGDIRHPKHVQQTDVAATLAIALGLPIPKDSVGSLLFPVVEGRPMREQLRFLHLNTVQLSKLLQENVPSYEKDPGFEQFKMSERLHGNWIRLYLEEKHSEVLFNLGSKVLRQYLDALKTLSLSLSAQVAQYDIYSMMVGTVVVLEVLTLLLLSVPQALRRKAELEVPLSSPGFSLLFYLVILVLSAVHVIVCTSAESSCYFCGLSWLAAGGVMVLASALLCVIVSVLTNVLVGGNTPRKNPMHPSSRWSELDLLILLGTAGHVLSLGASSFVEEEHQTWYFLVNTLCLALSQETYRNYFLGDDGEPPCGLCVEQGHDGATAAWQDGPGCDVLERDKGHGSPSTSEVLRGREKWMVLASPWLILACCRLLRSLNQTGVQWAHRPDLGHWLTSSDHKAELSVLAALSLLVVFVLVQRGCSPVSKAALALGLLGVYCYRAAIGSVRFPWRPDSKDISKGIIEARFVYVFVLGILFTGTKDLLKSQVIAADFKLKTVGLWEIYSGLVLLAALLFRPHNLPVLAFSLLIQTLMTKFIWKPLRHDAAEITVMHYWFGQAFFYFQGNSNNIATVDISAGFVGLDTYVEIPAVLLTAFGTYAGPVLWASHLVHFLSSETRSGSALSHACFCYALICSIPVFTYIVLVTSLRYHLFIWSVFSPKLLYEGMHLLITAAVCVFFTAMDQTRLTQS
inactive: [1] -0.01 | filanesib -0.062 | zotarolimus 0.073 | idasanutlin 0.019 | alisertib -0.048 | [2] 0.098 | gefitinib -0.122 | [3] 0.049 | lapatinib 0.046 | pictilisib 0.017 | [4] 0.062 | crizotinib -0.053 | [5] 0.01 | [6] -0.041 | duvelisib 0.046 | gandotinib -0.035 | tozasertib -0.013 | [7] 0.011 | doramapimod 0.098 | ispinesib -0.02

PDE6D (UniProt O43924)
UniProt O43924, sequence (O43924 whole entry, looked up): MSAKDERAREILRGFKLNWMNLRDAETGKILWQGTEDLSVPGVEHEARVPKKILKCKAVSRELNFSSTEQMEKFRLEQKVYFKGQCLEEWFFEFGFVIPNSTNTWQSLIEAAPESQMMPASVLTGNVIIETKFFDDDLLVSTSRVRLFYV
inactive: [1] -0.036 | filanesib 0.101 | zotarolimus -0.179 | idasanutlin -0.092 | alisertib -0.031 | gefitinib 0.076 | [3] 0.002 | pictilisib 0.078 | [4] -0.165 | crizotinib 0.001 | [5] 0.079 | [6] -0.148 | duvelisib 0.109 | gandotinib -0.202 | tozasertib -0.076 | [7] -0.098 | doramapimod 0.084

PCYT1B (UniProt Q9Y5K3)
UniProt Q9Y5K3, sequence (Q9Y5K3 whole entry, looked up): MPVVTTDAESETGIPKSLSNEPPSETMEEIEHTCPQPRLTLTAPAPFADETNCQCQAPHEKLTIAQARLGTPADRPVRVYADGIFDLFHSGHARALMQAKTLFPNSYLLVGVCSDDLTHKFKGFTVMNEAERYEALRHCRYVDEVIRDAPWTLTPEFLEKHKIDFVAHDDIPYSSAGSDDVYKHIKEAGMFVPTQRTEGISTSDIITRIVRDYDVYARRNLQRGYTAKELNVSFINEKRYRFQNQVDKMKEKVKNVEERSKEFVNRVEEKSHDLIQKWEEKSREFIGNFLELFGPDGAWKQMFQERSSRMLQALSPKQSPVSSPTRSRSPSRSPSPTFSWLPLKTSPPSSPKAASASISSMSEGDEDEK
inactive: [1] 0.005 | filanesib 0.026 | zotarolimus 0 | idasanutlin -0.029 | alisertib -0.156 | [2] 0.131 | gefitinib -0.051 | [3] 0.018 | lapatinib -0.019 | pictilisib -0.12 | [4] -0.008 | crizotinib -0.109 | [5] 0.147 | [6] -0.109 | duvelisib -0.019 | gandotinib -0.088 | tozasertib 0.024 | [7] 0.044 | doramapimod -0.036 | ispinesib 0.12

PSMC5 (UniProt P62195)
UniProt P62195, sequence (P62195 whole entry, looked up): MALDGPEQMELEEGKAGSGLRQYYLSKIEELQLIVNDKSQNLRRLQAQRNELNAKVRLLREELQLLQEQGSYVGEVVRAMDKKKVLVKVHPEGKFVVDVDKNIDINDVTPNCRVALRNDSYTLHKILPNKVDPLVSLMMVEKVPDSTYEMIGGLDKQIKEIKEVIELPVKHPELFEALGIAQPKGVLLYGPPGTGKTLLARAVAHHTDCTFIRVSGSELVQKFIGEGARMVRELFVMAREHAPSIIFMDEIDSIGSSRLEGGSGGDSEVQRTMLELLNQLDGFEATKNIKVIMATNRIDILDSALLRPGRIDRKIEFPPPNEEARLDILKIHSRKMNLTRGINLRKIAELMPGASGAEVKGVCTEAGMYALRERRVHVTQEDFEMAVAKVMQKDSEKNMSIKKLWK
inactive: [1] -0.024 | filanesib 0.037 | zotarolimus -0.018 | idasanutlin 0 | alisertib -0.019 | [2] -0.053 | gefitinib -0.025 | [3] -0.031 | lapatinib 0.052 | pictilisib -0.05 | [4] 0.025 | crizotinib 0.001 | [5] -0.07 | [6] 0.057 | duvelisib -0.028 | gandotinib 0.017 | tozasertib 0.04 | [7] 0.036 | doramapimod 0.028 | ispinesib -0.007

PIK3CD (UniProt O00329)
UniProt O00329, sequence (O00329 whole entry, looked up): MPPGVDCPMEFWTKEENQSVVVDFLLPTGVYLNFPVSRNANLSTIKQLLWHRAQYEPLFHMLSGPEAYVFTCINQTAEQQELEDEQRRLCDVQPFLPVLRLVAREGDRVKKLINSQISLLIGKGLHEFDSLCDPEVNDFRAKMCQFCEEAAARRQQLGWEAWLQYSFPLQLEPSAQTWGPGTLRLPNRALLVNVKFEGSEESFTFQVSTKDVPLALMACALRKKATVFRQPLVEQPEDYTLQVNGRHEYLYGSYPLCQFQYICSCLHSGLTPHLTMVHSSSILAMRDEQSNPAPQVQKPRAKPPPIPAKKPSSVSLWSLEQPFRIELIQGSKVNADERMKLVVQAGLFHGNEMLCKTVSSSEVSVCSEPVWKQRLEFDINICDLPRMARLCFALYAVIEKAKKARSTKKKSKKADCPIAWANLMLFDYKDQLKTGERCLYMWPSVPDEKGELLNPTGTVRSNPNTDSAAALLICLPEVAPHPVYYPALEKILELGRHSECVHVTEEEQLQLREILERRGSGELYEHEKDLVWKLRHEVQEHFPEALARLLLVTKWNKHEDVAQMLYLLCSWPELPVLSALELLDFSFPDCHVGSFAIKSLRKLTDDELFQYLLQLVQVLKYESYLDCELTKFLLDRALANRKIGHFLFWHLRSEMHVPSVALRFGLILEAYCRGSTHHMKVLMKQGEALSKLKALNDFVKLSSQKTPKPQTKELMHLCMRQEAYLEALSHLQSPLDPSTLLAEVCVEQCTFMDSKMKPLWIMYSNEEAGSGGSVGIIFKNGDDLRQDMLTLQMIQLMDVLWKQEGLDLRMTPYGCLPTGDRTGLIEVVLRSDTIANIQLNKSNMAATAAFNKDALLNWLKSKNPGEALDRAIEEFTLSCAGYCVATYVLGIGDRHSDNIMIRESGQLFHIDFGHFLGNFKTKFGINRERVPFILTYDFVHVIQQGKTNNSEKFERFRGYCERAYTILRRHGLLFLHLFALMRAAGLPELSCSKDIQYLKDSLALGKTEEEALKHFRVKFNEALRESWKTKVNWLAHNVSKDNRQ
inactive: [1] -0.016 | filanesib 0.029 | zotarolimus -0.098 | idasanutlin 0.105 | [2] 0.02 | lapatinib -0.018 | [4] -0.019 | crizotinib 0.009 | [5] 0.034 | [6] 0.14 | duvelisib 0.233 | tozasertib 0.049 | [7] -0.11 | doramapimod 0.042 | ispinesib -0.029

QRICH1 (UniProt Q2TAL8)
UniProt Q2TAL8, sequence (Q2TAL8 whole entry, looked up): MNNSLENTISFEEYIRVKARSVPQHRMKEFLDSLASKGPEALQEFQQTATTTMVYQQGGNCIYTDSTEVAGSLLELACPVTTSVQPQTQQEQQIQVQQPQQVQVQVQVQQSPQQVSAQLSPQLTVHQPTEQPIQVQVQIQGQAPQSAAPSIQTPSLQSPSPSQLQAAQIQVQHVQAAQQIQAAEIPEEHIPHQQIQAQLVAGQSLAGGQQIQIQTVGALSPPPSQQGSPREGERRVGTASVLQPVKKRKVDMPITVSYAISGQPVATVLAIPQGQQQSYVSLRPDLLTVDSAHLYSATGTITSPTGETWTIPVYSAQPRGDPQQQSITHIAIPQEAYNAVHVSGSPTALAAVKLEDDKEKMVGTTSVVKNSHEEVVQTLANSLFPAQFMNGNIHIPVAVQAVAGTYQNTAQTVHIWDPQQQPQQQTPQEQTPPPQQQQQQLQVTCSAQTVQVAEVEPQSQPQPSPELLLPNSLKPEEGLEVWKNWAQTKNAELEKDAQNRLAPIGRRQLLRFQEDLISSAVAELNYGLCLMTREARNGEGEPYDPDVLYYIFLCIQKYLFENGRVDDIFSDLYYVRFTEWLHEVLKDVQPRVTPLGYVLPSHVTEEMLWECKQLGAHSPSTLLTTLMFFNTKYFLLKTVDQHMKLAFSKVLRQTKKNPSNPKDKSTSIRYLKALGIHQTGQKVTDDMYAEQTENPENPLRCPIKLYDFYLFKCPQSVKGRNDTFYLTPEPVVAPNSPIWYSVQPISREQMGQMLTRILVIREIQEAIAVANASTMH
inactive: [1] 0.015 | filanesib 0.004 | zotarolimus -0.022 | idasanutlin -0.072 | alisertib 0.071 | [2] 0.08 | gefitinib 0.137 | [3] 0.032 | lapatinib 0.011 | [4] -0.01 | crizotinib -0.2 | [5] 0.07 | [6] 0.016 | duvelisib 0.143 | tozasertib 0.171 | [7] 0.014 | doramapimod -0.077 | ispinesib 0.006

PPP4R3B (UniProt Q5MIZ7)
inactive: [1] -0.01 | filanesib -0.004 | zotarolimus 0.014 | idasanutlin -0.039 | alisertib 0.048 | [2] 0 | gefitinib -0.034 | [3] -0.034 | lapatinib 0.047 | pictilisib 0.076 | [4] -0.003 | crizotinib 0.124 | [5] 0.064 | [6] -0.035 | duvelisib 0.048 | gandotinib -0.075 | tozasertib 0.149 | [7] 0.056 | doramapimod 0 | ispinesib 0.056
